MCF10A rerep – DNA re-replication induction in MCF 10a cells. MCF 10A DNA re-replication, Hoechst nuclear intensity, 48 h. AID 624296. Potency, µM (doses to about 46.1 µM), for inactives: top-dose activity, positive = re-replication, usual class: activators. 2.9% of 350,000 active; also: potency is read from the fitted curve at half-maximal effect; % of control where 0% means no effect; nearly all actives have a fitted effect of over 50% in size
Gal4-VP16 FLuc – counter-screen for ROR gamma inhibitors: Gal4-VP16 reporter. Drosophila S2 Gal4-VP16 UAS-luciferase, luminescence, 20 h. Potency, µM (top dose mostly 53.6 µM), for the others: at the top dose activity, negative = inhibition, usual class: inhibitors. 3.5% of 310,000 active. AID 2546;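 also: Gal4-VP16 expression switched on by copper sulfate through the metallothionein promoter; potency is read from the fitted curve at half-maximal effect; % is scaled to controls: 0 for no effect and ±100 for the full control effect; nearly all actives have a fitted effect of over 50% in size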
RORgamma inh – blocks mouse ROR gamma transcriptional activity; P51450; Drosophila S2 Gal4-RORgamma UAS-luciferase reporter, 20 h; Potency, µM (highest dose often 53.6 µM), for inactives: at the top dose activity change, negative = inhibition, usual class: inhibitors; 5.4% of 310,000 active; also: potency is read from the fitted curve at half-maximal effect; % is scaled to controls: 0 for no effect and ±100 for the full control effect; nearly all actives have a fitted effect of over 60% in size
Target sequence (P51450 whole entry, looked up, the tested form may be a part): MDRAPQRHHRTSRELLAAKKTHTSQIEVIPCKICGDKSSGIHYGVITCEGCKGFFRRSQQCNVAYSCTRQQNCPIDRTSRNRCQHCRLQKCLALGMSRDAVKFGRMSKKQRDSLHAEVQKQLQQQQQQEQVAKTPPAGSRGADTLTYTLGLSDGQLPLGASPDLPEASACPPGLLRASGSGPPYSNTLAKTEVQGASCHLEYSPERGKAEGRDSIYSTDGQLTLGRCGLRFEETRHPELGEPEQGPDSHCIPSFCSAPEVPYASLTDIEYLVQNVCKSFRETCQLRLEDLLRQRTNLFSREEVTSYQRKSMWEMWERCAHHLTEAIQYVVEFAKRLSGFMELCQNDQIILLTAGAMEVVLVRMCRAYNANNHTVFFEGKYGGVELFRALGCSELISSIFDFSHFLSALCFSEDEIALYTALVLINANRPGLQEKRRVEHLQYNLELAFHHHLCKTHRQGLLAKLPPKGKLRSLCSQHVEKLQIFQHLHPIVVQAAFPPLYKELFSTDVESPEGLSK
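ROR gamma transcriptional activity was tracked as Gal4-UAS luciferase output in stably transfected Drosophila Schneider cells, with compound added 1 hr before 700 uM copper sulfate induction and a 20 hr ambient-temperature incubation.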
Chronic BCR inh – blocks chronic active B-cell receptor signaling; 0.05% of 340,000 active; Potency, µM (doses to about 46.1 µM), for inactives: at the highest dose activity change, negative = inhibition, hits mostly inhibitors; ABC-DLBCL IkBa-CBG/CBR reporter, luminescence ratio, 4 h; AID 493014; active = well fitted inhibition curve with a large enough effect in the signal ratio, with a control signal flat, not every such curve was filed as active; inconclusive = small, poorly fitted or top-dose-only effect, or effect the other way, or a change in a side signal; the % refers to the signal ratio;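 also: potency is read from the fitted curve at half-maximal effect; plate controls were basal doxycycline-induced cells for no effect and cells given 10 µM MG132 for full effect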
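Concentration-response series (up to 46 uM) were applied to TMD8 dual-reporter cells for 4 h at 37C with doxycycline. Green/red ratio, after filter-overlap correction, defined %Activity; red signal alone was normalised to basal cells and zero luminescence.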
Giardia kill – Giardia lamblia killing; Giardia lamblia trophozoite viability; 0.15% of 340,000 active; AID 540267; activity change, % at 7.66 µM, hits read low; in the data active = activity change below about -80%; inconclusive = between about -30% and that limit;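 also: parasites exposed to compound for two days anaerobically before the ATP read; % is scaled to controls: 0 for no effect and ±100 for the full control effect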
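Viability, read as ATP luminescence: trophozoites at 100 cells/well, compound added, 48 hrs anaerobic at 37 deg C, then 15-30 min room-temperature development before reading.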
SW480 rereplic – induces DNA re-replication in SW480 colon adenocarcinoma cells | SW480 DNA re-replication, Hoechst DNA content imaging, 48 h | Potency, µM (doses to about 46.1 µM), inactives show at the highest dose re-replication activation, usual class: activators | 1.8% of 340,000 active | AID 624297; also: potency is read from the fitted curve at half-maximal effect; % of control where 0% means no effect; nearly all actives have a fitted effect of over 55% in size
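250 cells/well; 23 nL cpd via pin tool; 48 hr, 37 C, 5% CO2; Hoechst 40 min; imager read of total nuclear intensity, ex 405/em 500-530 nm.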
Numbers without * were called inactive; u = inconclusive; x = not tested or not shown; ! = not active in a repeat; [ ] = remark or other dose. This is a sample that favours compounds with a hit; in the whole collection about 8.3% have one here. Unless noted, calls follow the shape of the dose curve; as a rule, active = well fitted curve in the direction sought with a large enough effect; inconclusive = small, poorly fitted or top-dose-only effect, or another doubt; inactive = no such curve, though single readings can be large; an effect the other way counts as inactive or inconclusive.

SMILES	MCF10A rerep	Gal4-VP16 FLuc	RORgamma inh	Chronic BCR inh	Giardia kill	SW480 rereplic
O=C(/C=C/c1ccccc1)Nc1ncn[nH]1	-6.1%	u	14.1µM*	u	-10.9	u
CC1CC1C(=O)Nc1nc(-c2ccccn2)cs1 (stereo not drawn)	28.0%	u	11.2µM*	u	-3.6	16.1%
O=C(c1ccc([N+](=O)[O-])o1)N1CCN(c2nc3c(Cl)cccc3s2)CC1	7.31µM*	x	x	-2.2%	u	u
COc1cc(NC(=O)c2ccc([N+](=O)[O-])o2)ccc1NC(=O)c1ccco1	16.4%	u	u	3.8%	-95.7*	u
Cc1cc(/C=N/NC(=O)c2ccncc2)c(C)n1-c1cccc(C(F)(F)F)c1	3.7%	u	u	-13.7%	7.3	-9.9%
Cc1cc(Br)c(NC(=O)Cn2c([N+](=O)[O-])cnc2C)cc1C	-1.0%	-8.9%	-14.7%	-0.1%	-23.8	5.0%
Cc1cccc(C(=O)NC(=S)N2CCc3ccccc3C2)c1	5.1%	3.55µM*	1.41µM*	u	-9.6	-692.8%
Cc1ccc(Nc2nc(CSc3nnc(-c4cccnc4)n3-c3ccccc3F)cs2)cc1	10.5%	-9.5%	3.98µM*	u	-4.0	-8.5%
CN(C)CCCNC(=S)NCCNc1nc2cc3c(cc2cc1C#N)OCO3	20.6µM*	-2.0%	-0.3%	-13.0%	8.8	14.6µM*
c1cc2[nH]snc2c2nc(C3CC3)nc12	20.6µM*	4.5%	10.3%	u	-14.7	19.7%
CC(C)NC(=O)c1cc(-c2ccc3c(c2)OCO3)on1	0.6%	-25.2%	u	u	-4.3	-4.6%
CCc1ccc(NC(=O)Nc2ccon2)cc1	-10.1%	-12.2%	14.5%	0.9%	5.9	-8.7%
CCN(CC)c1ccc(NC(=O)CSc2nc(C3CC3)nc3ccccc23)cc1C	6.51µM*	-19.1%	4.9%	-11.2%	14.8	8.2µM*
COc1ccc(O)c(/C=N/NC(=O)CSc2nnc(C)n2-c2ccccc2)c1	u	-29.4%	7.94µM*	-4.8%	-6.3	u
COCCNC(=S)NCCc1ccc(Cl)cc1Cl	1.4%	-25.6%	6.31µM*	-1.8%	11.3	16.4µM*
Cc1nc2ccccn2c1C(=O)NNS(=O)(=O)c1ccc(C(C)(C)C)cc1	16.6%	15.8µM*	17.3%	-3.4%	-17.2	-3.0%
O=C(NC(Cc1c[nH]c2ccccc12)C(=O)O)/C(=C\c1ccc2c(c1)OCO2)NC(=O)c1ccccc1 (stereo not drawn)	-9.8%	-3.9%	4.0%	u	-12.4	-14.1%
COc1ccc(C(=O)CCS(=O)(=O)c2ccc(F)cc2)cc1OC	x	-10.8%	-5.2%	4.7%	x	x
OC(CN1CCN(c2ccccn2)CC1)Cn1c2ccc(Cl)cc2c2cc(Cl)ccc21 (stereo not drawn)	20.6µM*	u	-31.9%	19.1%	-9.5	u
COc1cc(C(=O)NCC(c2ccc(F)cc2)N2CCOCC2)ccc1OCc1ccccc1Cl (stereo not drawn)	u	x	x	-21.8%	7.6	5.6%
Nc1cc([N+](=O)[O-])ccc1O	15.8%	12.6µM*!	-0.6%	u	-21.4	-74.6%
O=C(O)c1ccc(NC(=S)NC(=O)c2cccc(COc3ccccc3)c2)cc1	-0.7%	3.9%	41.4%	u	8.3	-20.3%
CCOC(=O)C1CCN(C(=O)C(C)N(c2ccc(Oc3ccccc3)cc2)S(C)(=O)=O)CC1 (stereo not drawn)	-4.3%	20µM*	-90.9%	12.3%	u	-5.5%
O=C(NC(=S)NC(CO)c1ccccc1)c1ccc(F)cc1 (stereo not drawn)	-12.5%	-2.1%	u	7.1%	-9.2	-6.0%
CC1=CC(C)(C)Nc2ccc(Cc3ccc4c(c3)C(C)=CC(C)(C)N4)cc21	29.1µM*	-23.1%	14.5%	6.4%	12.6	0.7%
SMILES	MCF10A rerep	Gal4-VP16 FLuc	RORgamma inh	Chronic BCR inh	Giardia kill	SW480 rereplic
CC(=O)Nc1ccc(N(C(=O)Cc2cccs2)C(C(=O)NC2CCCC2)c2ccncc2)cc1 (stereo not drawn)	-16.3%	-7.1%	-0.7%	1.2%	-21.5	20.6%
COc1ccccc1NC(=O)Cc1c(C(=O)O)[nH]c2ccc(Cl)cc12	x	x	x	3.7%	x	x
Cc1ccc(C(=O)NNC(=O)c2ccc(C)cc2)cc1	12.7%	0.2%	16.6%	-10.3%	-5.7	0.7%
CCC(C(=O)O)C1OC(C(C)C(O)C(C)C(=O)C(CC)C2OC3(C=CC(O)C4(CCC(C)(C5CCC(O)(CC)C(C)O5)O4)O3)C(C)CC2C)C(C)CC1C (stereo not drawn)	u	0.447µM*	0.891µM*	x	x	u
CC(C)C(O)C1CCN(Cc2nc(-c3cccs3)no2)CC1 (stereo not drawn)	0.8%	2.0%	31.1%	u	-7.8	u
Oc1c(C=C2N=c3ccccc3=N2)sc(=S)n1-c1ccc(F)cc1	0.2%	12.6µM*	u	u	-3.7	-0.7%
COc1ccc(-n2c(-c3ccc(Br)cc3)c[n+]3c2CCc2ccccc2-3)cc1	18.4µM*	6.31µM*	-69.1%	-19.5%	1.4	6.3%
CN=c1scc(-c2ccccc2Br)n1/N=C/c1ccc[nH]1	x	u	u	-1.8%	x	x
CCCn1c(=O)c(C(=O)Nc2ccccc2C(=O)OCC)c(O)c2ccccc21	11.2µM*	3.2%	-10.2%	5.3%	-17.3	u
C(=N\N1CCN(C2c3ccccc3-c3ccccc32)CC1)/c1ccccn1	u	u	7.08µM*	5.0%	0.2	-1.2%
Nc1ncc(Br)cc1S(=O)(=O)Nc1ccccc1F	20.9%	0.7%	15.4%	-0.6%	-12.9	-4.6%
COc1ccccc1C(=O)COC(=O)C1CCN(S(=O)(=O)c2ccc(C)c(C)c2)CC1	-0.3%	x	x	9.0%	2.2	-5.2%
Oc1ccc(N=Nc2nc(-c3ccccc3)c(-c3ccccc3)[nH]2)cc1	1.2%	u	12.6µM*	u	0.3	2.1%
COc1ccccc1/C=N/Nc1nc(C)cc(C)n1	0.0%	-7.9%	1.9%	u	-15.8	-6.9%
CCNC(=S)Nc1ccc(N2CCCCC2)cc1	0.4%	-68.1%	12.6µM*	0.3%	4.7	-5.5%
COc1cc(NCc2ccccc2)c2ncn(C(C)C)c2c1	-3.6%	x	x	u	-16.5	u
CCc1nc2ccccc2n1Cc1ccccc1F	-6.4%	-20.4%[10 µM]	10µM*	-1.0%	-3.5	12.8%
CCCCn1c(SCC(=O)NCCOC)nc2ccc(N3CCOCC3)cc2c1=O	10.7%	-17.3%	u	u	-6.5	-5.5%
COC(=O)Nc1ccc(S(=O)(=O)Nc2ccc(C(=O)O)cc2)cc1	-4.3%	-5.8%	3.3%	0.2%	-0.8	-5.8%
CCN(c1ccc(OC)cc1)S(=O)(=O)c1cc(-c2cc(C)no2)ccc1C(C)C	10.3µM*	-27.3%	1.8%	14.0%	-11.9	1.0%
Brc1cc(Br)c2ncnc(N3CCCCC3)c2c1	5.8µM*	-10.1%	-18.7%[10 µM]	-9.0%	6.0	u
Cc1nn(CC(=O)Nc2ccc3c(c2)OCCO3)c(C)c1[N+](=O)[O-]	-1.0%	x	x	-3.9%	4.4	-1.6%
